Measured values from the supplement of paper PMC10646978.
± gives the standard deviation.

What was measured:
Conditions in all cases: modulator concentration 10 µM
[1] = tested on: RAW-Dual (murine macrophage reporter line); assay: NF-kB reporter (SEAP) activity fold change vs agonist alone; higher = enhanced NF-kB activity
Outline: (§1)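 RAW-Dual murine macrophage reporter cells were plated at 50 000 per well in 384-well plates, pin-transferred compound to 10 μM final, and pre-incubated for 1 hour at 37 °C before a PRR agonist was added and the cells incubated overnight. NF-κB activity was read from supernatant SEAP with QUANTI-Blue at 620 nm absorbance, and IRF activity from Lucia luciferase with QUANTI-Luc by luminescence. Each signal was expressed as fold change by dividing by the mean agonist-only control on the same plate. Two replicate plates were averaged, with errors obtained by propagation.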

[2] = tested on: RAW-Dual (murine macrophage reporter line); assay: IRF reporter (Lucia luciferase) activity fold change vs agonist alone; higher = enhanced IRF activity
Outline: as §1

[3] = tested on: RAW-Dual (murine macrophage reporter line); assay: viability score (confluency relative to resting cells, overnight) (fraction); higher = more viable, active = viable (0.7 or more)
Outline: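 RAW-Dual macrophages in 384-well plates were exposed overnight to compound at 10 μM final. Confluency was imaged with IncuCyte, and two confluency masks were generated with IncuCyte software over all imaged wells. The viability score is confluency expressed relative to resting cells. Compounds were called viable if both masks exceeded 70% of resting cells.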

[4] = agonist: CpG ODN 1826 0.5 ug/mL

Row | SMILES | NF-kB reporter [1, 4] | NF-kB reporter ([1]; agonist: LPS 0.1 ug/mL) | NF-kB reporter ([1]; agonist: MPLA […]) | IRF reporter ([2]; agonist: 3'3'-cGAMP 10 ug/mL) | IRF reporter ([2]; agonist: LPS 0.1 ug/mL) | IRF reporter ([2]; agonist: MPLA […]) | viability score [3]
1 | CC(=O)Oc1ccc2occ(C(=O)c3cccs3)c2c1 | 0.844 ± 0.099 | 0.964 ± 0.13 | 1.19 ± 0.14 | 0.836 ± 0.039 | 1.17 ± 0.074 | 1.26 ± 0.18 | 1.02 (active)
2 | CS(=O)(=O)N(CC(=O)Nc1ccccc1Cl)c1ccc(Cl)c(C(F)(F)F)c1 | 0.753 ± 0.067 | 1.08 ± 0.062 | 0.874 ± 0.052 | 1.52 ± 0.11 | 1.35 ± 0.14 | 1.25 ± 0.2 | 0.961 (active)
3 | Cl.Nc1ccn([C@@H]2O[C@H](CO)[C@@H](O)C2(F)F)c(=O)n1 | 1.3 ± 0.31 | 0.921 ± 0.05 | 1.29 ± 0.087 | 1.25 ± 0.063 | 1.51 ± 0.17 | 1.32 ± 0.21 | 0.173 (inactive)
4 | Cc1ccc(C)c(NC(=O)CCN2CCN(C=O)CC2)c1 | 0.822 ± 0.17 | 0.905 ± 0.088 | 0.967 ± 0.079 | 0.962 ± 0.045 | 1.27 ± 0.37 | 1.33 ± 0.18 | 0.979 (active)
5 | ON=C1ON=C(c2ccccc2)C1=NO | 0.867 ± 0.067 | 0.775 ± 0.038 | 0.875 ± 0.078 | 0.176 ± 0.0086 | 1.29 ± 0.078 | 1.42 ± 0.13 | 0.998 (active)
6 | CC(C)NCC(O)COc1ccc(CCOCC2CC2)cc1.Cl (configuration not stated) | 0.952 ± 0.13 | 1.2 ± 0.25 | 0.968 ± 0.068 | 0.907 ± 0.032 | 1.57 ± 0.17 | 1.31 ± 0.1 | 0.981 (active)
7 | COc1ccc(CNCc2cccc3ccccc23)c(OC)c1 | 0.108 ± 0.013 | 0.586 ± 0.065 | 0.607 ± 0.063 | 0.968 ± 0.076 | 1.21 ± 0.12 | 1.36 ± 0.22 | 0.354 (inactive)
8 | COC(C)(CNC(=O)c1cc2ccccc2[nH]1)c1ccccc1F (configuration not stated) | 0.825 ± 0.035 | 0.96 ± 0.081 | 1.06 ± 0.057 | 0.944 ± 0.063 | 1.01 ± 0.17 | 1.11 ± 0.22 | 0.94 (active)
9 | Cl.O[C@@H](CNC[C@H](O)[C@H]1CCc2cc(F)ccc2O1)[C@@H]1CCc2cc(F)ccc2O1 | 0.947 ± 0.09 | 0.759 ± 0.049 | 0.982 ± 0.028 | 0.68 ± 0.087 | 0.642 ± 0.021 | 1.13 ± 0.21 | 0.13 (inactive)
10 | CC#CCn1c(N2CCCC(N)C2)nc2c1c(=O)n(Cc1nc(C)c3ccccc3n1)c(=O)n2C (configuration not stated) | 0.931 ± 0.24 | 1.08 ± 0.085 | 0.972 ± 0.065 | 0.925 ± 0.033 | 1.23 ± 0.15 | 1.39 ± 0.13 | 0.988 (active)
11 | C(#Cc1ccc(C=Nc2nccs2)cc1)c1ccccc1 | 0.714 ± 0.18 | 0.935 ± 0.17 | 0.892 ± 0.1 | 0.176 ± 0.029 | 1.09 ± 0.16 | 1.15 ± 0.17 | 0.997 (active)
12 | CC1(C)OC[C@@H](COC(=O)CCc2ccc(OC[C@@H](O)CNCCNC(=O)N3CCOCC3)cc2)O1.Cl | 1.05 ± 0.079 | 0.966 ± 0.072 | 0.987 ± 0.023 | 0.985 ± 0.098 | 0.97 ± 0.11 | 0.832 ± 0.2 | 1 (active)
13 | Cc1occc1C(=O)NN=Cc1cc([N+](=O)[O-])ccc1O | 1.12 ± 0.11 | 0.959 ± 0.12 | 1.16 ± 0.079 | 0.681 ± 0.096 | 1.23 ± 0.095 | 1.27 ± 0.28 | 0.997 (active)
14 | Cc1c(Cl)cccc1S(=O)(=O)NCc1ccnc(N2CCCC2=O)c1 | 1.01 ± 0.055 | 1.03 ± 0.094 | 0.92 ± 0.043 | 0.993 ± 0.057 | 1.07 ± 0.079 | 1.03 ± 0.093 | 0.957 (active)
15 | Cc1cc(CCNC(=O)c2nc3ccccc3s2)nn1C | 1.1 ± 0.062 | 0.978 ± 0.12 | 0.978 ± 0.053 | 0.953 ± 0.052 | 1.02 ± 0.048 | 0.943 ± 0.29 | 1 (active)
16 | COc1ccc(C=Nn2cnnc2)cc1COc1cc(C)c(Cl)cc1C(C)C | 0.854 ± 0.088 | 0.761 ± 0.04 | 0.984 ± 0.095 | 1.21 ± 0.11 | 1.03 ± 0.06 | 1.3 ± 0.11 | 0.995 (active)
17 | O=c1[nH][nH]c(=O)c2c(N=Cc3cc4c(cc3[N+](=O)[O-])OCO4)cccc12 | 0.878 ± 0.082 | 0.823 ± 0.074 | 0.961 ± 0.096 | 0.983 ± 0.031 | 1.13 ± 0.18 | 1.22 ± 0.28 | 0.995 (active)
18 | COc1ccc(CNCc2ccc3ccccc3c2)c(OC)c1 | 0.163 ± 0.026 | 1.08 ± 0.09 | 1.79 ± 0.56 | 0.644 ± 0.046 | 1.74 ± 0.38 | 2.05 ± 0.59 | 0.688 (inactive)
19 | Cc1nc2n(c(=O)c1CCN1CCC(c3noc4cc(F)ccc34)CC1)CCCC2 | 0.741 ± 0.18 | 0.982 ± 0.09 | 0.915 ± 0.06 | 0.891 ± 0.036 | 1.13 ± 0.3 | 1.03 ± 0.13 | 1.01 (active)
20 | COc1ccc(C(C)NC(=O)c2[nH]nnc2-c2ccc(F)cc2)cc1 (configuration not stated) | 1.17 ± 0.066 | 0.983 ± 0.14 | 1.01 ± 0.054 | 0.669 ± 0.026 | 1.01 ± 0.094 | 0.958 ± 0.15 | 0.997 (active)
21 | CC1(C)Cc2cccc(OCC(=O)NCc3ccccn3)c2O1 | 0.948 ± 0.064 | 1 ± 0.1 | 0.986 ± 0.045 | 0.896 ± 0.034 | 1.02 ± 0.048 | 0.906 ± 0.087 | 0.996 (active)
22 | Cc1ccc(-c2cc(C(F)(F)F)nn2-c2ccc(S(N)(=O)=O)cc2)cc1 | 0.337 ± 0.026 | 0.481 ± 0.03 | 0.59 ± 0.078 | 1.1 ± 0.091 | 0.848 ± 0.052 | 0.984 ± 0.087 | 0.183 (inactive)
23 | Cc1cc(NC2CCCC2)nc2ccccc12 | 0.798 ± 0.21 | 1.48 ± 0.12 | 1.91 ± 0.27 | 1.12 ± 0.068 | 1.88 ± 0.28 | 2.72 ± 0.43 | 0.608 (inactive)
24 | CC1(C)CC(=O)C=C(Nc2ccc(Br)c(Cl)c2)C1 | 0.734 ± 0.066 | 0.962 ± 0.067 | 0.839 ± 0.083 | 1.14 ± 0.06 | 1.08 ± 0.066 | 1.08 ± 0.12 | 1.02 (active)
25 | O=C(N/N=C/c1ccc([N+](=O)[O-])o1)c1ccc(O)cc1 | 1.54 ± 0.21 | 2.63 ± 0.4 | 2.97 ± 0.26 | 1.01 ± 0.051 | 1.88 ± 0.34 | 1.43 ± 0.12 | 0.968 (active)
26 | CCOC(=O)Cc1cc(OC)c(OC)cc1C(C)=NNc1ccccc1 | 0.719 ± 0.056 | 0.831 ± 0.12 | 0.98 ± 0.085 | 0.816 ± 0.055 | 1.13 ± 0.065 | 1.09 ± 0.15 | 1 (active)
